Bioassay records: PubChem, National Center for Advancing Translational Sciences (NCATS)
Only some compounds are listed: those with a hit (about 2.4% of all), similar ones and a draw of the others.
D2 antag: antagonists of human D2 dopamine receptor; P14416; inhibition, % at 10 µM; 340,000 compounds, 2% hits; HEK293 TREx D2 cells, calcium flux, dopamine EC80; in the data active means inhibition above about 30%; inactive means below that, where a call was filed; further: 0% is about no effect
Target sequence (P14416 whole entry, looked up): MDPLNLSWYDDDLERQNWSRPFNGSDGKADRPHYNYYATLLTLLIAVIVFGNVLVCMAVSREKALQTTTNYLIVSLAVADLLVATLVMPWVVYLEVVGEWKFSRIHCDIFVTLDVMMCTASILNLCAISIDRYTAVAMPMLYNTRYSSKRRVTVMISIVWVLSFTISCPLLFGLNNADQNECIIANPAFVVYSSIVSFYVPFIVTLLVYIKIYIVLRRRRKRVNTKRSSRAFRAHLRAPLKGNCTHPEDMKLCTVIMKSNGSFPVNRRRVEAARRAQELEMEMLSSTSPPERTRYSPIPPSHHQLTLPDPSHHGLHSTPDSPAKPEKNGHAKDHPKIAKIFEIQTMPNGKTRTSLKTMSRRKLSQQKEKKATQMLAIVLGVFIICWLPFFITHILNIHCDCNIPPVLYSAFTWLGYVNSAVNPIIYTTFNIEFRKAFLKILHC
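Read-out: kinetic calcium fluorescence (1 cycle/s) in inducible HEK293 T-REx D2 cells after an EC80 dopamine addition that followed 180 s compound preincubation. Loss of the dopamine response indicates antagonism.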
D2 PAM-1: positive allosteric modulators of human D2 dopamine receptor. P14416. HEK293 T-REx D2, calcium flux, EC20 dopamine potentiation. potentiation, % at 10 µM. 340,000 compounds, 0.34% hits. AID 485347;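 active means potentiation over 3 SD above the plate norm, cut at about 30% in these data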; further: 0% is about no effect
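Potentiation of an EC20 dopamine calcium response measured kinetically over 180 s, after a preceding 180 s compound-only read flagging agonists. Cells: inducible Hek293 Trex D2 line, 4000/well, cultured overnight at 30 C before dye loading.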
D2 ag-1: agonists of human D2 dopamine receptor (beta-arrestin); DiscoveRx PathHunter D2 beta-arrestin, luminescence, 90 min; 100% = 57 uM dopamine signal; AID 624465; 360,000 compounds, 0.084% hits; activation, % (no concentration beside the values); P14416; in the data active means activation above about 40%; inconclusive means between about 15% and that limit
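DiscoveRx PathHunter D2 beta-arrestin cells (2,100/well) attached overnight, then compound-stimulated 90 min at 37 C in HBSS/10 mM HEPES/0.1% Tween-20 buffer; beta-galactosidase complementation read by luminescence after 1 h at ambient temperature. Dopamine 57 uM final (EC100) as control.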
D2 PAM-2: human D2 receptor positive allosteric modulation; DiscoveRx D2 beta-arrestin cells, luminescence, 90 min; 100% = 57 uM dopamine signal; potentiation, % (test concentration not listed); 360,000 compounds, 0.23% hits; in the data active means potentiation above about 50%; inconclusive means mostly about 30% to 49%
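D2 cells co-treated with compound plus 50 nM dopamine (EC20) for 90 min at 37 deg C to detect potentiation. Beta-arrestin recruitment was read as enzyme-fragment luminescence after 1 h at ambient temperature. Full response was set by 57 uM dopamine.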
D2 ag-2: D2 dopamine receptor (human) agonism. HEK293 T-REx D2 cells, calcium flux agonist mode. activation, % at 2 µM. 340,000 compounds, 0.53% hits;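 active means activation over 3 SD above normal in the single-dose calcium agonist read, cut at about 30% in these data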; further: 0% is about no effect
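Tetracycline-induced HEK293 Trex cells with D2 receptor force-coupled to calcium signaling, plated overnight at 30 C and loaded with no-wash calcium dye. Calcium flux read kinetically for 180 s after compound addition; responses flag agonists.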
* hit, by the source's call; ? = inconclusive; / = not tested or not shown.

SMILES	D2 antag	D2 PAM-1	D2 ag-1	D2 PAM-2	D2 ag-2
CCN1CCN(C(=O)c2ccc3c(c2)N(Cc2ccccc2)C(=O)c2ccccc2S3(=O)=O)CC1	40*	-23	-2	-13	0
O=S(=O)(NCCc1csc(-c2cccnc2)n1)c1cccc(F)c1	-1	-4	0	-6	0
COc1ccc(Cn2c(-c3ccc(C)cc3)nc3c(c(=O)c4ccccc4n3C)c2=O)cc1	37*	-3	-3	-12	0
CCOc1cc(C(=O)Nc2ccc(S(=O)(=O)N3CCOCC3)cc2)cc(OCC)c1OCC	2	-8	-4	-22	-1
CCN(CC)Cc1ccccc1CNC(=O)c1cccc(S(=O)(=O)Nc2ccc3c(c2)OCO3)c1	74*	-36	0	-2	1
CCOCCCNC(=S)N1CCN(c2nc(-c3ccccc3)cs2)CC1	/	/	-5	-3	/
O=C(Nc1nc2ccc(S(=O)(=O)N3CCOCC3)cc2s1)c1cccs1	57*	14	6	-2	1
Cc1ccc(CNC(=O)C2(C)CCN2C(=O)Cc2ccc(C(C)(C)C)cc2)cc1 (stereo not given)	/	/	-5	-4	/
COc1ccc(OC)c(NC(=O)C2CCN(S(=O)(=O)c3ccc4c(c3)CCCC(=O)N4)CC2)c1	/	-9	/	/	0
CC(C)Cc1nc(N2CCC(C(N)=O)CC2)c2nnn(Cc3ccccc3)c2n1	/	/	-3	-10	/
COc1ccc(-c2nc(-c3ccncc3)no2)c(OC)c1	58*	14	1	-14	0
CC(=O)Oc1oc(-c2ccccc2)nc1/C=N/c1ccccn1	-5	-1	2	-11	1
Cc1ccc(S(=O)(=O)N(C)C)cc1NC(=O)CSc1ncc(C(F)(F)F)cc1Cl	37*	-39	1	-6	1
CCC1CN(C(=O)Nc2cc(C)ccc2OC)c2cc(Cl)ccc2O1 (stereo not given)	/	-2	/	/	1
CC(C)CCNC(=O)c1ccc2c(c1)N(C)C(=O)c1ccccc1S2	47*	-21	-2	-23	2
Cc1cc(C)cc(NS(=O)(=O)c2cc(Br)cnc2N)c1	32*	2	1	3	0
CS(=O)(=O)c1ccc(Oc2ccc(-c3nnco3)cc2)c([N+](=O)[O-])c1	-2	41*	2	7	2
CCOc1ccc(CNC(=O)c2ccc3c(c2)N(CC)CCS3)cc1	61*	-17	1	-10	1
COc1cccc(CCNC(=O)c2ccc(Cn3c(SCc4ccccc4)nc4cccnc43)cc2)c1	/	-7	/	/	/
Cc1ccc(NC(=O)CN2C(=O)NC3(CCCC3)C2=O)c(Cl)c1	-16	15	-1	-4	-1
CN(C)/C=C/C(=O)c1ccc2noc(-c3cccc(F)c3)c2c1	-11	-2	46*	-4	0
C#CCSc1nccc(-c2nn(-c3ccc(C)cc3)ccc2=O)n1	32*	-18	-4	-32	0
CC(C)CCSc1nc2c(c(=O)[nH]c(=O)n2C)n1CCCc1ccccc1	35*	-8	6	0	-2
C=CCn1c(SCC(=O)Nc2sccc2C#N)nc2sc(C)c(C)c2c1=O	32*	-1	1	-12	1
Cc1ccc(-n2nc(C(=O)Nc3ccc(C)c(F)c3)c3c4ccccc4n(C)c3c2=O)cc1	/	0	/	/	0
SMILES	D2 antag	D2 PAM-1	D2 ag-1	D2 PAM-2	D2 ag-2
C=CCN(C)CC/C=C1\c2ccccc2CSc2ccccc21	68*	-23	-2	-32	1
COc1ccccc1N1CCN(C2CCC(C)CC2)CC1 (stereo not given)	11	-38	-4	-2	0
COc1ccccc1N1CCN(C(=O)C2CC=CCC2C(=O)O)CC1 (stereo not given)	33*	-28	-2	-35	0
O=C(c1ccco1)N1CCCC(N2CCN(c3ccccc3F)CC2)C1 (stereo not given)	-18	-11	-2	-41	8
COc1cc(NC(=O)Cc2c(C(=O)O)n(C)c3ccccc23)cc(OC)c1OC	/	/	5	-4	/
CCOc1ccc(OCc2cccc(C(=O)O)c2)cc1	-16	-1	3	-1	0
COCCn1c(SCC#N)nnc1-c1ccc(OC)cc1	55*	-20	2	-5	-1
O=C(Cc1cccc([N+](=O)[O-])c1)NCc1nc2cccnc2n1Cc1ccc(F)cc1	/	-1	/	/	-3
O=C(Nc1cccc(C(F)(F)F)c1)C1CC(=O)N(CCc2ccccc2)C1 (stereo not given)	63*	-22	1	-33	0
Cc1ccc(CN2CCN(Cc3ccc(C)s3)CC2CCO)cc1 (stereo not given)	69*	-23	-3	-2	1
CCCCOc1ccc(Cn2c(=O)sc3ccccc32)cc1OC	/	3	/	/	0
CCC(Sc1nccn1C)C(=O)Nc1ccc(Cl)cn1 (stereo not given)	4	-23	-1	-13	0
CCOc1ccc2c(c1)c(C(C)=O)c(C)n2-c1ccccc1	2	-11	-4	-4	40*
COc1ccccc1CNC(=O)C1CCN(S(=O)(=O)c2ccc(N3CCCC3=O)cc2)CC1	37*	5	-1	0	1
Cc1cc(C)c2c(n1)nn1c(C)c(CCC(=O)NCc3ccccc3Cl)c(C)nc21	/	2	/	/	-1
O=C(CCN1CCCCC1)Nc1cccc(Cl)c1	57*	-15	-2	-25	0
COc1cccc(NC(=O)Cn2c(=O)n(Cc3ccccc3)c(=O)c3c2c2cc(C)ccc2n3C)c1	/	1	/	/	/
CC(C)NC(=O)C1(c2ccccc2)CCOCC1	-26	35*	-3	-16	1
CC1CCc2nc3ncn(CC(=O)Nc4cccc(C#N)c4)c(=O)c3cc2C1 (stereo not given)	/	2	/	/	0
O=C(N/N=C/c1cccc([N+](=O)[O-])c1)c1cc2ccccc2o1	33*	-20	-5	-27	-1
CCOc1cc(-c2ccc(OC(=O)c3ccc(C)cc3)c(OC)c2)cc(=O)c2c(C)oc(C)c12	/	-20	/	/	-2
Cc1ccc(S(=O)(=O)n2cc(-c3ccccc3)c(N)n2)cc1	4	-3	-2	-8	-1
Cc1oc(-c2ccccc2F)nc1CS(=O)(=O)CC(=O)NCCCN1CCN(C)CC1	10	0	-1	-8	1
COc1ccc(N=Cc2c(O)n(-c3cccc(C)n3)c(=O)c3ccccc23)cc1	32*	-3	-2	-2	-1
c1ccc(Cn2nnc3c(N4CCc5ccccc54)ncnc32)cc1	-18	36*	-1	-20	1
c1ccc(N2CCN(c3nc(-c4cccs4)nc4ccccc34)CC2)cc1	/	28	-3	-7	/
Fc1ccccc1/C=N/n1cc(-c2ccccc2)[nH]c1=S	38*	5	-7	-21	0
